# p53 reactivation – restores transcriptional activity of mutant p53; H1299 p53-A138V BP100-luciferase reporter, luminescence, 24 h; Potency, µM (titrated, usually from 92.2 µM), for the others: top-dose activity change, positive = activation, usual class: activators; hit rate 0.063% among 320,000; AID 504706; further: potency means the concentration at half of the fitted maximal effect; % of control where 0% means no effect; nearly all actives have a fitted effect of over 45% in size
#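 H1299 (p53-null), stable ts p53-A138V + BP100-Luc; 1000 cells/well, Opti-MEM/10% FBS; cpd 4 pt, 1:5; 24 h, 37 deg C, 5% CO2; detection reagent 10 min RT; luminescence.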
# TCR act – T cell receptor activation; primary human leukocytes, anti-CD3, IL-2 HTRF, 48 h; Potency, µM (doses to about 9.22 µM), inactives show at the top dose activation of IL-2 secretion, usual class: activators; 330,000 tested, under 10 active; further: % of control where 0% means no effect
#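 Primary human leukocytes receive a-CD3 beads and test compound and are incubated 48 hr. Secreted IL-2 is then assayed by HTRF, measuring 665nm acceptor emission after 320nm excitation of the europium donor.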
# BRCA1 expr up – activators of BRCA1 expression | MCF7-BRCA1-FFLuc reporter, luminescence, 48 h; response scale: scaled: vehicle 0%, 10 µM genistein 100% | Potency, µM (series often up to 46.1 µM), inactives show top-dose activation, usual class: activators | hit rate 1.1% among 380,000 | AID 624202; further: potency means the concentration at half of the fitted maximal effect; nearly all actives have a fitted effect of over 80% in size
#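 Quantitative HTS in MCF7 cells stably reporting BRCA1 expression via firefly luciferase. Compound treatment lasts 48 h at 37 °C in phenol-red free MEM. Activation is expressed relative to genistein at 10 microM and DMSO.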
# Mito fusion yeast – blocks mitochondrial division or promotes mitochondrial fusion | S. cerevisiae fusion-defective mutant growth rescue, CellTiterGlo 48 h | Potency, µM (titrated, usually from 46.1 µM), inactives show top-dose growth rescue (activation), usual class: activators | hit rate 0.23% among 320,000; further: potency means the concentration at half of the fitted maximal effect; % of control where 0% means no effect; nearly all actives have a fitted effect of over 45% in size
#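 S. cerevisiae fusion-defective temperature-sensitive mutants (e.g. fzo1-1, mgm1-5) grown 48 h at 37C in YPEG (ethanol/glycerol non-fermentable) medium with 23 nl compound per well; growth rescue read as CellTiterGlo luminescence.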
# IL2 activator – activators of IL-2; hit rate 0.065% among 360,000; IL-2 activation reporter assay, cell-based qHTS; stimulated with anti-CD3/CD4/CD28 beads; in transgenic mouse T cells; AID 652025; activation, % (series mostly up to about 46 µM); in the data active means activation above about 50%; inconclusive means mostly about 30% to 49%; further: 0% is about no effect
#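 Unstimulated transgenic mouse T cells; 60-min compound exposure; bead-based TCR/CD4/CD28 stimulation; 18 h culture, 37 degrees C; dual fluorescence (EGFP, DsRed) plate cytometry.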
# Starred values were filed as active, the others as inactive; ? = inconclusive; / = not tested or not shown; [ ] = another dose, or the depositor's remark. Rows were chosen to be rich in hits. Some 1.3% of all compounds tested hit in one or more screens of this group. Unless noted, the call rests on the fitted dose curve; in most records, active means well fitted curve in the direction sought with a large enough effect; inconclusive means small, poorly fitted or top-dose-only effect, or another doubt; inactive means no such curve, though single readings can be large; an effect the other way counts as inactive or inconclusive.
SMILES,p53 reactivation,TCR act,BRCA1 expr up,Mito fusion yeast,IL2 activator
CC(=O)Nc1cccc(NC(=O)c2ccc([N+](=O)[O-])cc2Cl)c1,1%,-4%[46.1 µM],0%,-2%,-5
O=C(Nc1nnc(Cc2ccccc2)s1)C1CCN(C(=O)c2cccs2)CC1,/,/,-19%,/,/
CCCCC(c1nnnn1CC1CCCO1)N1CCN(c2nc3ccccc3s2)CC1 (stereo not given),6%,-5%,-13%,14µM*,-2
COc1cccc(NC(=O)c2ccc(NC(=O)C(C)(C)C)cc2)c1,?,-1%[46.1 µM],4µM*,21%,0
CCc1ccc(CNC(=O)c2ccc(NC(=O)N3CCCCc4ccccc43)cc2)cc1,/,/,6%,/,/
Cc1cccn2cc(-c3ccccc3)nc12,?,6%,2µM*,-20%,-1
Cc1ccc(C2CC(c3cccs3)=NN2C(=O)c2ccc(Br)o2)cc1 (stereo not given),1%,5%,-32%,2.8µM*,0
O=C(O)c1ccc(/C=N\Nc2ccccn2)cc1,/,2%,2.5µM*,/,0
O=C(COc1ccc(F)cc1Br)NCc1ccccn1,/,/,?,2%,0
COc1ccc(Cc2nc(-c3ccccc3)no2)cc1,21%,/,11µM*,-5%,0
CC(C)(C)S(=O)(=O)c1cnc(-c2ccc(Cl)cc2)nc1N,11%,3%,2.8µM*,-5%,1
COc1ccc(/C=N/Nc2ccccn2)cc1OC,11%,-3%,10µM*,-4%,0
CCOC(=O)c1ccc(NS(=O)(=O)c2ccc(SC)cc2)cc1,13%,7%,-25%,20µM*,-2
CCC(=O)NCCc1nc2cc(NC(=O)c3cccc([N+](=O)[O-])c3)ccc2n1C,16%,2%,3.2µM*,2%,-2
CC(C)CCNC(=O)c1ccc(Cn2c(SCC(=O)NC(C)C)nc3ccccc3c2=O)cc1,/,/,23%,/,/
Cc1ccc(NC(=O)c2sc3ncnc(N4CCN(c5ccccn5)CC4)c3c2C)c(C)c1,-4%,6%,-8%,13µM*,-4
C/C(=N\NC(=O)c1ccn(C)n1)c1ccc(NC(=O)C2CCCC2)cc1,6%,-3%[46.1 µM],2%,4%,0
CC(C)[C@@H](CO)NC(=O)c1ccc2c3n(nc2c1)-c1ccc(Cl)cc1CO3,17%,-6%,4µM*,8%,0
O=C(Nc1scc(-c2ccccc2)c1C(=O)O)c1ccccc1Cl,10%,0%,83%,11%,2
Cc1ccc(NC(=O)c2nnn(-c3cc(C)cc(C)c3)c2N)cc1,6%,/,113%,20%,1
O=C(c1ccc(-c2ccccc2Cl)o1)N1CCC1,29%,-8%,2.8µM*,11%,0
COCc1nn2cc(-c3ccc(C)cc3)nc2s1,/,/,22%,/,/
O=C(/C=C/C=C/c1ccc2c(c1)OCO2)N1CCCCC1,2%,-3%,8.9µM*,-8%,1
COc1ccc(CCNC(C)=O)cc1,2%,-1%,2%,0%,0
COc1cc(OC)c(OC)cc1/C=C/c1cc[n+](C)c2ccccc12,/,/,-39%,/,/
SMILES,p53 reactivation,TCR act,BRCA1 expr up,Mito fusion yeast,IL2 activator
Cc1cc(/C(N)=N/OC(=O)c2cccc(Cl)c2)no1,9%,-6%,32%,6%,1
O=c1cc(-c2ccccc2)oc2cc(O)ccc12,/,5%,10µM*,/,3
O=C(CSc1nnc(-c2cccnc2)o1)Nc1cccc(F)c1,15%,-5%,10µM*,-5%,-1
COc1cc(OC)c(/C=C/c2nccc3ccccc23)c(OC)c1,/,/,-51%,/,/
CCC(C)(C)NC(=O)C1CCCN(S(=O)(=O)c2ccc3c(c2)CC(C)N3C(=O)C2CC2)C1 (stereo not given),-3%,3%,-30%,11µM*,-4
CCOC(=O)c1ccc(N2Cc3ccccc3C2)cc1O,21%,/,13µM*,4%,2
CCn1ncc(/C=C/C(=O)c2ccccc2)c1C,?,0%[46.1 µM],11µM*,-6%,-2
O=[N+]([O-])c1cccc(/C=N/Nc2nccnc2Cl)c1,13%,5%,7.9µM*,-2%,-1
CCC(=O)NCCc1nc2cc(NC(=O)c3ccccc3OC)ccc2n1C,?,7%,?,2%,-1
COc1ccc(NC(=O)c2cc(C)on2)cc1OC,2%,/,15%,-1%,3
C=CCn1c(SC(C)C#N)nc2ccccc2c1=O (stereo not given),/,/,-9%,/,/
CCOC(=O)c1ccc(N/C=C\C(=O)c2cccc(OC)c2)cc1,?,-6%[46.1 µM],3.5µM*,1%,-1
COc1cc(N(C)C)c(OC)cc1/C=C/c1ccnc2ccccc12,/,/,-48%,/,/
O=C(Nc1ccc(Br)c(C(F)(F)F)c1)c1ccccc1,11%,-1%[46.1 µM],-65%,22µM*,-1
O=C(N/N=C/c1ccccc1)c1ccc(-c2ccccc2)cc1,9%,10%,59%,0%,0
Cc1ccccc1OCC(=O)Nc1cc(C)c(O)c(-c2nc3ccccc3o2)c1,/,/,25%,/,/
COc1cccc(C2=NN(S(C)(=O)=O)C(c3cn(-c4ccccc4)nc3-c3cccs3)C2)c1 (stereo not given),/,/,22%,/,/
O=[N+]([O-])c1ccccc1NCCNc1ncc(C(F)(F)F)cc1Cl,30%,-2%,66%,10%,0
O=C(C[n+]1csc2ccccc21)c1ccc(I)cc1,/,/,-20%,/,/
N=C1C(c2nc3ccccc3s2)=C(O)CN1Cc1ccco1,?,/,7.1µM*,8%,3
O=C(CSc1nc2ccccc2c(=O)n1-c1ccccc1)NCc1ccc2c(c1)OCO2,-5%,/,-5%,6%,-1
Fc1ccc(/C=N/Nc2nccnc2Cl)cc1,5%,4%,10µM*,-7%,0
O=c1cc(-c2ccc(O)cc2)oc2cc(O)cc(O)c12,/,-9%,22µM*,?,-1
O=C(NC1CCCCC1)C(=O)c1c[nH]c2ccccc12,?,/,13µM*,2%,2
O=[N+]([O-])c1cccc(S(=O)(=O)N2CCN(c3nc(-c4ccccc4)nc4ccccc34)CC2)c1,/,/,12%,/,/
SMILES,p53 reactivation,TCR act,BRCA1 expr up,Mito fusion yeast,IL2 activator
COc1ccc(-c2noc(-c3csc([C@@H]4C[C@H](O)[C@@H](CO)O4)n3)n2)cc1OC,/,/,14µM*,/,0
Cc1cccc(CSc2nc3c(c(-c4cccs4)c2C#N)CN(C)CC3)c1,-12%,-6%[46.1 µM],-24%,30%,-2
CCc1cc(C(=O)OC)c(NC(=O)CC2Nc3cc(C)c(C)cc3NC2=O)s1 (stereo not given),12%,-6%[46.1 µM],2%,-3%,?
Fc1ccc(NC(=S)NCc2ccc3c(c2)OCO3)cc1,-2%,3%,-2%,5%,5
O=C(O)c1cc2ccccc2c(Cc2c(O)c(C(=O)O)cc3ccccc23)c1O,/,/,5%,/,/
COc1ccc(CC(=O)OCC(=O)Nc2ccc(C(=O)Nc3ccc(OC)cc3)cc2)cc1,5%,3%,11µM*,4%,0
COc1ccc(-c2csc(NC(=O)c3ccccc3F)c2C(=O)O)cc1,11%,-4%,6.3µM*,-42%,-1
O=C(CSc1ncccn1)NCc1cccc(Cl)c1,6%,-4%,11µM*,2%,-1
COc1ccc(CNC(=O)c2ccc(C(C)(C)C)cc2)cc1,11%,-2%,3.5µM*,17%,-1
O=C(CCOc1ccccc1)NO,/,/,19%,/,/

# Screening data from PubChem BioAssay.
